# Data taken from PubChem BioAssay AID1159580 (chemical genetic matrix, 2015).
# Out of some 5,500 compounds screened, about 2,000 (36%) were called active. About 18% were inconclusive and are not listed. The list shows a part of the results. Unmarked numbers belong to inactive results. No stated cut-off is given here; in the data, active means normalized growth mostly below about 0.91 (no sharp cut-off); inconclusive means no clear call, values can overlap the other calls; inactive means mostly above about 0.92.
# Assay: chemical genetic growth profiling, strain panel (AID 1159580);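 further: tested at 20 µM; growth read once vehicle control cultures reached saturation at 30 °C; 1 = growth at the plate median or of vehicle wells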
# Details: growth OD
compound,measurement,setting,value
COC(=O)COc1cc(Cl)c(Cl)cc1Cl,normalized growth,"S. cerevisiae deletion strains, locus YJR075W, strain HOC1, stronger effect = lower value",0.952
same,normalized growth,"S. cerevisiae deletion strains, locus YKL009W, strain mrt4, stronger effect = lower value",0.995
same,normalized growth,"S. cerevisiae deletion strains, locus YKL068W, stronger effect = lower value",0.955
same,normalized growth,"S. cerevisiae deletion strains, locus YKL085W, strain MDH1 (second series), stronger effect = lower value",0.949
same,normalized growth,"S. cerevisiae deletion strains, locus YKL085W, strain MDH1, stronger effect = lower value",0.949
same,normalized growth,"S. cerevisiae deletion strains, locus YKL160W, strain elf1, stronger effect = lower value",1
same,normalized growth,"S. cerevisiae deletion strains, locus YKL190W, strain CNB1, stronger effect = lower value",0.971
same,normalized growth,"S. cerevisiae deletion strains, locus YKR001C, strain vps1, stronger effect = lower value",0.916
same,normalized growth,"S. cerevisiae deletion strains, locus YKR026C, strain gcn3, stronger effect = lower value",0.992
same,normalized growth,"S. cerevisiae deletion strains, locus YKR091W, strain srl3, stronger effect = lower value",0.993
same,normalized growth,"S. cerevisiae deletion strains, locus YLL001W, strain dnm1, stronger effect = lower value",0.99
same,normalized growth,"S. cerevisiae deletion strains, locus YLL026W, stronger effect = lower value",0.993
same,normalized growth,"S. cerevisiae deletion strains, locus YLL041C, strain sdh2, stronger effect = lower value",1
same,normalized growth,"S. cerevisiae deletion strains, locus YLR027C, strain aat2, stronger effect = lower value",0.991
same,normalized growth,"S. cerevisiae deletion strains, locus YLR039C, strain RIC1, stronger effect = lower value",0.613 (active)
same,normalized growth,"S. cerevisiae deletion strains, locus YLR058C, strain SHM2, stronger effect = lower value",0.979
same,normalized growth,"S. cerevisiae deletion strains, locus YLR102C, strain apc9, stronger effect = lower value",0.957
same,normalized growth,"S. cerevisiae deletion strains, locus YLR113W, strain HOG1, stronger effect = lower value",0.879
same,normalized growth,"S. cerevisiae deletion strains, locus YLR221C, strain rsa3, stronger effect = lower value",0.987
same,normalized growth,"S. cerevisiae deletion strains, locus YLR258W, strain gsy2, stronger effect = lower value",0.994
same,normalized growth,"S. cerevisiae deletion strains, locus YLR262C, strain YPT6 (second series), stronger effect = lower value",0.863
same,normalized growth,"S. cerevisiae deletion strains, locus YLR262C, strain YPT6, stronger effect = lower value",0.662
same,normalized growth,"S. cerevisiae deletion strains, locus YLR268W, strain sec22, stronger effect = lower value",0.955
same,normalized growth,"S. cerevisiae deletion strains, locus YLR320W, strain mms22, stronger effect = lower value",1.01
same,normalized growth,"S. cerevisiae deletion strains, locus YLR330W, strain CHS5, stronger effect = lower value",0.975
same,normalized growth,"S. cerevisiae deletion strains, locus YLR342W, strain FKS1 (second series), stronger effect = lower value",1.04
same,normalized growth,"S. cerevisiae deletion strains, locus YLR342W, strain FKS1, stronger effect = lower value",0.997
same,normalized growth,"S. cerevisiae deletion strains, locus YLR357W, strain rsc2, stronger effect = lower value",0.895
same,normalized growth,"S. cerevisiae deletion strains, locus YLR370C, strain arc18, stronger effect = lower value",1
same,normalized growth,"S. cerevisiae deletion strains, locus YLR371W, strain rom2, stronger effect = lower value",0.986
same,normalized growth,"S. cerevisiae deletion strains, locus YLR384C, strain iki3, stronger effect = lower value",1.01
same,normalized growth,"S. cerevisiae deletion strains, locus YLR418C, strain cdc73, stronger effect = lower value",0.859
same,normalized growth,"S. cerevisiae deletion strains, locus YML016C, strain PPZ1, stronger effect = lower value",0.966
same,normalized growth,"S. cerevisiae deletion strains, locus YML032C, strain rad52, stronger effect = lower value",0.988
same,normalized growth,"S. cerevisiae deletion strains, locus YML120C, strain ndi1, stronger effect = lower value",0.995
same,normalized growth,"S. cerevisiae deletion strains, locus YML124C, strain tub3, stronger effect = lower value",0.96
same,normalized growth,"S. cerevisiae deletion strains, locus YMR058W, strain fet3, stronger effect = lower value",1
same,normalized growth,"S. cerevisiae deletion strains, locus YMR078C, strain ctf18, stronger effect = lower value",0.97
same,normalized growth,"S. cerevisiae deletion strains, locus YMR125W, strain sto1, stronger effect = lower value",1
same,normalized growth,"S. cerevisiae deletion strains, locus YMR129W, stronger effect = lower value",0.978
same,normalized growth,"S. cerevisiae deletion strains, locus YMR205C, strain PFK2, stronger effect = lower value",1.02
same,normalized growth,"S. cerevisiae deletion strains, locus YMR223W, strain ubp8, stronger effect = lower value",0.978
same,normalized growth,"S. cerevisiae deletion strains, locus YMR231W, strain pep5, stronger effect = lower value",0.989
same,normalized growth,"S. cerevisiae deletion strains, locus YMR263W, strain SAP30, stronger effect = lower value",0.985
same,normalized growth,"S. cerevisiae deletion strains, locus YMR307W, strain GAS1, stronger effect = lower value",1.06
same,normalized growth,"S. cerevisiae deletion strains, locus YNL067W, strain RPL9B, stronger effect = lower value",0.967
same,normalized growth,"S. cerevisiae deletion strains, locus YNL071W, strain lat1, stronger effect = lower value",0.996
same,normalized growth,"S. cerevisiae deletion strains, locus YNL128W, strain TEP1, stronger effect = lower value",0.978
same,normalized growth,"S. cerevisiae deletion strains, locus YNL153C, strain GIM3, stronger effect = lower value",0.989
same,normalized growth,"S. cerevisiae deletion strains, locus YNL183C, strain NPR1, stronger effect = lower value",0.809 (active)
same,normalized growth,"S. cerevisiae deletion strains, locus YNL209W, strain ssb2, stronger effect = lower value",1.01
same,normalized growth,"S. cerevisiae deletion strains, locus YNL233W, strain BNI4, stronger effect = lower value",0.982
same,normalized growth,"S. cerevisiae deletion strains, locus YNL248C, strain rpa49, stronger effect = lower value",1
same,normalized growth,"S. cerevisiae deletion strains, locus YNL250W, strain rad50, stronger effect = lower value",0.957
same,normalized growth,"S. cerevisiae deletion strains, locus YNL271C, strain bni1, stronger effect = lower value",0.956
same,normalized growth,"S. cerevisiae deletion strains, locus YNL298W, strain CLA4, stronger effect = lower value",0.994
same,normalized growth,"S. cerevisiae deletion strains, locus YNL307C, strain MCK1, stronger effect = lower value",0.855 (active)
same,normalized growth,"S. cerevisiae deletion strains, locus YNL322C, strain KRE1 (second series), stronger effect = lower value",0.996
same,normalized growth,"S. cerevisiae deletion strains, locus YNL322C, strain KRE1, stronger effect = lower value",0.977
same,normalized growth,"S. cerevisiae deletion strains, locus YNR049C, strain mso1, stronger effect = lower value",0.991
same,normalized growth,"S. cerevisiae deletion strains, locus YNR052C, strain pop2, stronger effect = lower value",0.993
same,normalized growth,"S. cerevisiae deletion strains, locus YOL006C, strain TOP1, stronger effect = lower value",0.895
same,normalized growth,"S. cerevisiae deletion strains, locus YOL012C, strain htz1",0.897
same,normalized growth,"S. cerevisiae deletion strains, locus YOL147C, strain pex11, stronger effect = lower value",0.964
same,normalized growth,"S. cerevisiae deletion strains, locus YOR001W, strain rrp6, stronger effect = lower value",1.01
same,normalized growth,"S. cerevisiae deletion strains, locus YOR061W, strain CKA2, stronger effect = lower value",0.974
same,normalized growth,"S. cerevisiae deletion strains, locus YOR069W, strain VPS5, stronger effect = lower value",0.979
same,normalized growth,"S. cerevisiae deletion strains, locus YOR070C, strain gyp1, stronger effect = lower value",0.985
same,normalized growth,"S. cerevisiae deletion strains, locus YOR080W, strain dia2, stronger effect = lower value",1
same,normalized growth,"S. cerevisiae deletion strains, locus YOR083W, strain WHI5, stronger effect = lower value",1
same,normalized growth,"S. cerevisiae deletion strains, locus YOR106W, strain vam3, stronger effect = lower value",1.02
same,normalized growth,"S. cerevisiae deletion strains, locus YOR136W, strain idh2, stronger effect = lower value",0.99
same,normalized growth,"S. cerevisiae deletion strains, locus YOR144C, strain elg1, stronger effect = lower value",0.975
same,normalized growth,"S. cerevisiae deletion strains, locus YOR184W, strain ser1, stronger effect = lower value",0.904
same,normalized growth,"S. cerevisiae deletion strains, locus YOR231W, strain MKK1, stronger effect = lower value",0.86
same,normalized growth,"S. cerevisiae deletion strains, locus YOR265W, strain rbl2, stronger effect = lower value",0.98
same,normalized growth,"S. cerevisiae deletion strains, locus YOR270C, strain vph1, stronger effect = lower value",1.1
same,normalized growth,"S. cerevisiae deletion strains, locus YOR290C, strain snf2, stronger effect = lower value",1.01
same,normalized growth,"S. cerevisiae deletion strains, locus YOR316C, strain cot1, stronger effect = lower value",0.964
same,normalized growth,"S. cerevisiae deletion strains, locus YPL051W, strain arl3, stronger effect = lower value",0.992
same,normalized growth,"S. cerevisiae deletion strains, locus YPL055C, strain LGE1, stronger effect = lower value",0.953
same,normalized growth,"S. cerevisiae deletion strains, locus YPL078C, strain atp4, stronger effect = lower value",1.02
same,normalized growth,"S. cerevisiae deletion strains, locus YPL106C, strain sse1, stronger effect = lower value",0.957
same,normalized growth,"S. cerevisiae deletion strains, locus YPL240C, strain hsp82, stronger effect = lower value",0.997
same,normalized growth,"S. cerevisiae deletion strains, locus YPL241C, strain CIN2, stronger effect = lower value",0.972
same,normalized growth,"S. cerevisiae deletion strains, locus YPL256C, strain CLN2, stronger effect = lower value",0.786 (active)
same,normalized growth,"S. cerevisiae deletion strains, locus YPR119W, strain clb2, stronger effect = lower value",0.955
same,normalized growth,"S. cerevisiae deletion strains, locus YPR141C, strain kar3, stronger effect = lower value",0.948
same,normalized growth,"S. cerevisiae deletion strains, locus YPR163C, strain tif3, stronger effect = lower value",0.992
same,normalized growth,"S. cerevisiae deletion strains, locus YPR167C, strain met16, stronger effect = lower value",0.976
same,normalized growth,"S. cerevisiae deletion strains, strain wtn01, stronger effect = lower value",0.962
same,normalized growth,"S. cerevisiae strains, strain wild type, stronger effect = lower value",0.969
